Experiment [1] deals with Myc proto-oncogene protein (Homo sapiens) (UniProt P01106). Description: ATG_Myc_CIS: Attagene CIS-FACTORIAL HepG2 Assay for human Myelocytomatosis (Myc) Proto-Oncogene Transcription Factor (AID 2282990). The conditions noted are these: HepG2, Attagene cis-reporter transcription factor activity; actives raise or lower the signal. An outline of the steps:
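Transiently transfected HepG2 cells bearing cis-promoter reporter units for endogenous transcription factors; 24 h exposure. Reporter mRNA measured by RT-PCR, 6-FAM primer extension, HpaI cut and capillary electrophoresis; bidirectional fit relative to DMSO.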

Experiment [2] can be described thus: ATG_NF_kB_CIS: Attagene CIS-FACTORIAL HepG2 Assay for human Nuclear Factor Kappa B (NF-kB) (AID 2282991). The conditions noted are these: HepG2 Attagene cis-factorial NF-kB reporter mRNA; actives raise or lower the signal. A digest of the protocol: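 Fluorescence of labelled RT-PCR products separated by capillary electrophoresis gives reporter mRNA levels from transfected HepG2 cells exposed 24 h; values are fitted in both directions relative to DMSO.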

Experiment [3] in a line: ATG_NRF2_ARE_CIS: Attagene CIS-FACTORIAL HepG2 Assay for human Nuclear Factor Erythroid 2 Related Factor 2 (NFR2) response to Antioxidant Response Elements (ARE) (AID 2282992). The conditions noted are these: HepG2 Attagene ARE/NRF2 reporter, transcription factor activity; actives raise or lower the signal. An outline of the steps:
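Transient MRTU transfection of HepG2; 24 h compound exposure; TriZol RNA, RT with oligo(dT), PCR, 6-FAM primer extension, HpaI cut, CE. Bidirectional fit vs DMSO.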

Experiment [4] can be described thus: ATG_Oct_MLP_CIS: Attagene CIS-FACTORIAL HepG2 Assay for human Octamer-Binding Transcription Factor (Oct) (AID 2282993). The conditions noted are these: HepG2 Attagene cis-factorial Oct reporter, mRNA; actives raise or lower the signal. A digest of the protocol:
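Transient MRTU transfection of HepG2 → 24 h compound treatment → RNA isolation, reverse transcription, PCR → 6-FAM primer extension, HpaI digest → capillary electrophoresis. Activity fitted both directions against DMSO.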

In experiment [5] the target is human Peroxisome Proliferator-activated Receptor alpha (PPARa), PPARA (gene 5465) (UniProt Q07869). Description: ATG_PPARa_TRANS: Attagene TRANS-FACTORIAL HepG2 Assay for human Peroxisome Proliferator-activated Receptor alpha (PPARa) (AID 2283001; active = hit-call score of the fitted dose curve at least 0.9, where 1 is the maximum). A digest of the protocol: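 HepG2 cells transiently transfected with multiplexed GAL4-UAS reporters driven by exogenous chimeric NR-Gal4 proteins; reporter mRNA measured after 24 h dosing. Read-out by RT-PCR, 6-FAM labelling, HpaI digestion and capillary electrophoresis; gain of signal versus DMSO.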
human Peroxisome Proliferator-activated Receptor alpha (PPARa), PPARA (gene 5465), sequence (Q07869 whole entry, looked up, the tested form may be a part): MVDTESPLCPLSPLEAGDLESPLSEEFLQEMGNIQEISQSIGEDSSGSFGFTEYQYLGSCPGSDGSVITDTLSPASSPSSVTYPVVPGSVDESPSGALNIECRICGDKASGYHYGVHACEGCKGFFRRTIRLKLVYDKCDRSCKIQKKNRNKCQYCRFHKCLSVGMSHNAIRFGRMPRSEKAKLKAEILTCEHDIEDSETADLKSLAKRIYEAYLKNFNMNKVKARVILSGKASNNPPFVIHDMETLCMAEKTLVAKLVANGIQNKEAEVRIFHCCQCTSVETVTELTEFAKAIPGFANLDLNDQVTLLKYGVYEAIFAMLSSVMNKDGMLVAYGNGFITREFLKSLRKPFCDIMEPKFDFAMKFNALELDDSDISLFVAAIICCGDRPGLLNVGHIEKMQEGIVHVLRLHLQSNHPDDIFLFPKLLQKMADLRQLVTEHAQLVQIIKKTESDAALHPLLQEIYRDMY

The target in experiment [6] is Peroxisome proliferator-activated receptor gamma (Homo sapiens) (UniProt P37231). As to the kind of experiment: ATG_PPARg_TRANS: Attagene TRANS-FACTORIAL HepG2 Assay for human Peroxisome Proliferator-activated Receptor-gamma (PPARg) (AID 2283007; active = hit-call score of the fitted dose curve at least 0.9, where 1 is the maximum). A digest of the protocol: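 Twenty-four hours after chemical dosing of transiently transfected HepG2 cells, isolated RNA was converted to cDNA, reporter sequences amplified and 6-FAM-labelled, then HpaI-digested and analysed by capillary electrophoresis. Signal increase against DMSO was fitted.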
Peroxisome proliferator-activated receptor gamma (Homo sapiens), sequence (P37231 whole entry, looked up): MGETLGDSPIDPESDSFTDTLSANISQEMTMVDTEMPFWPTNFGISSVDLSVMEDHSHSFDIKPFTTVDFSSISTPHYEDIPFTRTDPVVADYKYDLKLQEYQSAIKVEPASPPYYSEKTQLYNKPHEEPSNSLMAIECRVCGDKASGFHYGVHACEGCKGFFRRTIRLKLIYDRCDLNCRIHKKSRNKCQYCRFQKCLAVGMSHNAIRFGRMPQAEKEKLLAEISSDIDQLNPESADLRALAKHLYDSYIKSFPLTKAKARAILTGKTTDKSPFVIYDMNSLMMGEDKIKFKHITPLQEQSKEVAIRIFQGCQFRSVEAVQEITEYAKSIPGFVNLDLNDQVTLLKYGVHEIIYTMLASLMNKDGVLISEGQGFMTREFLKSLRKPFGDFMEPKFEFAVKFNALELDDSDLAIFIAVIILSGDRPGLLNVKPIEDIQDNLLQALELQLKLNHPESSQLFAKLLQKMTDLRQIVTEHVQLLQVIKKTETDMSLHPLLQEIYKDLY

Experiment [7] addresses Nuclear receptor subfamily 1 group I member 2 (Homo sapiens) (UniProt O75469). Description: ATG_PXR_TRANS: Attagene TRANS-FACTORIAL HepG2 Assay for human Pregnane X Receptor (PXR) (AID 2283008; active = hit-call score of the fitted dose curve at least 0.9, where 1 is the maximum). An outline of the steps:
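Read-out is fluorescence of labelled reporter cDNA fragments separated by capillary electrophoresis after RT-PCR and HpaI digestion. Source: HepG2 cells carrying PXR-GAL4/UAS reporter constructs, treated 24 h; activity fitted upward relative to DMSO.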

For experiment [8], the target named is human RAR-related Orphan Receptor gamma (RORg), RORC (gene 6097) (UniProt P51449). Description: ATG_RORg_TRANS: Attagene TRANS-FACTORIAL HepG2 Assay for human RAR-related Orphan Receptor gamma (RORg) (AID 2283011; active = hit-call score of the fitted dose curve at least 0.9, where 1 is the maximum). A digest of the protocol: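 Readout: reporter transcript induction (RT-PCR, fluorescent primer extension, capillary electrophoresis) after 24 h compound exposure of transiently transfected HepG2 cells carrying a RORg-Gal4 chimera and GAL4-UAS reporters; DMSO served as baseline, with increasing signal fitted.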
human RAR-related Orphan Receptor gamma (RORg), RORC (gene 6097), sequence (P51449 whole entry, looked up, the tested form may be a part): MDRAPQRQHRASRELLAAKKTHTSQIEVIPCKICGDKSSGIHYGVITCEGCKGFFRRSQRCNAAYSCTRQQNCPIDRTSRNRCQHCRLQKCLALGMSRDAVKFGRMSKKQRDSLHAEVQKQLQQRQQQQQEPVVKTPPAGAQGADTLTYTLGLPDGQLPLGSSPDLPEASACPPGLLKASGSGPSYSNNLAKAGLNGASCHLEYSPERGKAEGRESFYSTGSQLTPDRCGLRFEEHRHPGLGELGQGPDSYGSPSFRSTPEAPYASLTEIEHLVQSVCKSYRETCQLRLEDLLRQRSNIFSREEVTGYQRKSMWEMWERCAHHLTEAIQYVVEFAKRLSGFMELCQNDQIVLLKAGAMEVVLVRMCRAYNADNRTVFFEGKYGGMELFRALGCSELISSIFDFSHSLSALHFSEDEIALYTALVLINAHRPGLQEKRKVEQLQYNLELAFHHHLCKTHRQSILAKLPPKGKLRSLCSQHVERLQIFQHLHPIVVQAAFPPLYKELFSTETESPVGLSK

For experiment [9], the target named is human Peroxisome Proliferator-activated Receptor delta (PPARd), PPARD (gene 5467) (UniProt Q03181). As to the kind of experiment: ATG_PPARd_TRANS: Attagene TRANS-FACTORIAL HepG2 Assay for human Peroxisome Proliferator-activated Receptor delta (PPARd) (AID 2283002; active = hit-call score of the fitted dose curve at least 0.9, where 1 is the maximum). A digest of the protocol: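 HepG2 cells transiently transfected with GAL4-UAS multiplexed reporter units driven by exogenous chimeric NR-GAL4 proteins; 24 h compound exposure. Reporter mRNA measured by RT-PCR, 6-FAM primer extension, HpaI digestion and capillary electrophoresis; gain of signal fitted relative to DMSO.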
human Peroxisome Proliferator-activated Receptor delta (PPARd), PPARD (gene 5467), sequence (Q03181 whole entry, looked up, the tested form may be a part): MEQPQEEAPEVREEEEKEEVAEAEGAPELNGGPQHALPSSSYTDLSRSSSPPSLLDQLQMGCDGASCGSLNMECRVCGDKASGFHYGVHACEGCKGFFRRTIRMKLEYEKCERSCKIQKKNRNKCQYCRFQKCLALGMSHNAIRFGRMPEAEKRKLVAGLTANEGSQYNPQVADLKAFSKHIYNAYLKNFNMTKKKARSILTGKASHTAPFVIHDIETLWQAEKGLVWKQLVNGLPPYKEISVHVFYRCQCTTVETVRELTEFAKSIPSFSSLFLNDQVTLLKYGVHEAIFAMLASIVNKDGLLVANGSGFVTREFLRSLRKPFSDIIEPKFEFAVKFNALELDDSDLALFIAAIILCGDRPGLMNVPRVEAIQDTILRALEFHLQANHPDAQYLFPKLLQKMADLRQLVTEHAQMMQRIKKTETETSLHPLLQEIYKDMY

The target in experiment [10] is Retinoic acid receptor alpha (Homo sapiens) (UniProt P10276). As to the kind of experiment: ATG_RARa_TRANS: Attagene TRANS-FACTORIAL HepG2 Assay for human Retinoic Acid Receptor alpha (RARa) (AID 2283005; active = hit-call score of the fitted dose curve at least 0.9, where 1 is the maximum;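 as to AC50: potency for increased reporter signal meaning RARa activation over DMSO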). A digest of the protocol:
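HepG2 transiently transfected with multiplex GAL4-UAS reporter units including a human RARa–GAL4 chimera; 24 h compound exposure. Reporter mRNA quantified by RT-PCR, 6-FAM labeling and capillary electrophoresis; gain of signal versus DMSO.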

Experiment [11] addresses human Retinoic Acid Receptor gamma (RARg), RARG (gene 5916) (UniProt P13631). Description: ATG_RARg_TRANS: Attagene TRANS-FACTORIAL HepG2 Assay for human Retinoic Acid Receptor gamma (RARg) (AID 2283009; active = hit-call score of the fitted dose curve at least 0.9, where 1 is the maximum). A digest of the protocol: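 HepG2 transiently transfected with GAL4-UAS reporter units and chimeric NR-Gal4 constructs; 24 h compound exposure. Reporter mRNA quantified by RT-PCR, FAM labeling, HpaI digestion and capillary electrophoresis; gain-of-signal versus DMSO.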

In experiment [12] the target is Cellular tumor antigen p53 (Homo sapiens) (UniProt P04637). Description: ATG_p53_CIS: Attagene CIS-FACTORIAL HepG2 Assay for human p53 Transcription Factor (AID 2282994). The conditions noted are these: HepG2 p53 cis-element reporter, Attagene mRNA; actives raise or lower the signal. A digest of the protocol: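 HepG2, transient MRTU transfection (cis promoter elements, endogenous TFs); 24 h dosing; RNA isolation, RT-PCR, 6-FAM primer extension, HpaI digest, CE fluorescence; bidirectional fit vs DMSO.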
Cellular tumor antigen p53 (Homo sapiens), sequence (P04637 whole entry, looked up): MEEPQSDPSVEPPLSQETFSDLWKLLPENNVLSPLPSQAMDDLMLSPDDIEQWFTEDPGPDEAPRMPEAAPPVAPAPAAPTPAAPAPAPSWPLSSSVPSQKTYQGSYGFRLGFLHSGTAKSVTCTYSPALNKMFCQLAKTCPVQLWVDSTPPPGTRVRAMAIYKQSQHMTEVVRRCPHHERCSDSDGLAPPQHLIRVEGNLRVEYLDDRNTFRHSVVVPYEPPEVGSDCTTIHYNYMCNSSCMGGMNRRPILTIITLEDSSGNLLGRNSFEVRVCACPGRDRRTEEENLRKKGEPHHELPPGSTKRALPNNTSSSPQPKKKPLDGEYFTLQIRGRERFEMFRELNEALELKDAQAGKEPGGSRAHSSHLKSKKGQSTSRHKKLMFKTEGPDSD

The target in experiment [13] is human Retinoic Acid Receptor beta (RARb), RARB (gene 5915) (UniProt P10826). As to the kind of experiment: ATG_RARb_TRANS: Attagene TRANS-FACTORIAL HepG2 Assay for human Retinoic Acid Receptor beta (AID 2283004; active = hit-call score of the fitted dose curve at least 0.9, where 1 is the maximum). An outline of the steps: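 HepG2 cells transiently transfected with multiplexed GAL4-UAS reporter units expressing chimeric NR–Gal4 fusions; 24 h compound exposure. Reporter mRNA quantified by RT-PCR, 6-FAM labelling, HpaI digestion and capillary electrophoresis; gain-of-signal fitted against DMSO baseline.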
human Retinoic Acid Receptor beta (RARb), RARB (gene 5915), sequence (P10826 whole entry, looked up, the tested form may be a part): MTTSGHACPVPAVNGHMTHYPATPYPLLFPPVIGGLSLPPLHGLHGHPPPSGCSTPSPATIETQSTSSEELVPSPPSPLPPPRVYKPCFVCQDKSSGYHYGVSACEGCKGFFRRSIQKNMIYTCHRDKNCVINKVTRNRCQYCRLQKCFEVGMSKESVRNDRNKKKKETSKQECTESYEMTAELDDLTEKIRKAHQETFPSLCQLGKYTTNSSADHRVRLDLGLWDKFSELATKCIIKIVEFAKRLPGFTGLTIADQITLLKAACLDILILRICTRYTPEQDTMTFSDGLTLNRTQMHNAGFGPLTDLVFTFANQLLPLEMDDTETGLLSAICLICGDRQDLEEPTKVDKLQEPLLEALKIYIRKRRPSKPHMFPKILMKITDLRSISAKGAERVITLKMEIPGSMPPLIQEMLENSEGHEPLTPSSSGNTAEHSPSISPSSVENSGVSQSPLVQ

Experiment [14] has as its target human RAR-related Orphan Receptor beta (RORb), RORB (gene 6096) (UniProt Q92753). Description: ATG_RORb_TRANS: Attagene TRANS-FACTORIAL HepG2 Assay for human RAR-related Orphan Receptor beta (RORb) (AID 2283010; active = hit-call score of the fitted dose curve at least 0.9, where 1 is the maximum). A digest of the protocol: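 HepG2 cells transiently transfected with GAL4-UAS reporter units expressing chimeric NR-Gal4 protein; reporter mRNA measured 24 h after dosing by RT-PCR, 6-FAM labelling and capillary electrophoresis. Gain-of-signal fitted relative to DMSO baseline.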

Experimental findings from PubChem BioAssay (EPA / NIEHS) are described below.

Results filed as inconclusive are left out. Calls of active or inactive are those of the source. The calls were made as follows, unless noted: active = hit-call score of the fitted dose curve at least 0.9, where 1 is the maximum; inactive = score below 0.9.

human RAR-related Orphan Receptor beta (RORb), RORB (gene 6096), sequence (Q92753 whole entry, looked up, the tested form may be a part): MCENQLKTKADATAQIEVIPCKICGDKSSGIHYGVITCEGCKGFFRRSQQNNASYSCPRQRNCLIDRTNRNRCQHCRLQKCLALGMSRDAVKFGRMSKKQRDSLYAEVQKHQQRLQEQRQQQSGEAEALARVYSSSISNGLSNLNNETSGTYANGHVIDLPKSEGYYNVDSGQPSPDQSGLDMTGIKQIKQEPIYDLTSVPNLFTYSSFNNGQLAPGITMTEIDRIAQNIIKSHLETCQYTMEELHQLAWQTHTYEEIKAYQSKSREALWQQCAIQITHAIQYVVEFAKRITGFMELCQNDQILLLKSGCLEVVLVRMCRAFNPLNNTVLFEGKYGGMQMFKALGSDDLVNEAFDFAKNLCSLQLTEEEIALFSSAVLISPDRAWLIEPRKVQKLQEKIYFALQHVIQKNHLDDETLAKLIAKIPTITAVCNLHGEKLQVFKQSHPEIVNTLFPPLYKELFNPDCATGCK
Nuclear receptor subfamily 1 group I member 2 (Homo sapiens), sequence (O75469 whole entry, looked up, the tested form may be a part): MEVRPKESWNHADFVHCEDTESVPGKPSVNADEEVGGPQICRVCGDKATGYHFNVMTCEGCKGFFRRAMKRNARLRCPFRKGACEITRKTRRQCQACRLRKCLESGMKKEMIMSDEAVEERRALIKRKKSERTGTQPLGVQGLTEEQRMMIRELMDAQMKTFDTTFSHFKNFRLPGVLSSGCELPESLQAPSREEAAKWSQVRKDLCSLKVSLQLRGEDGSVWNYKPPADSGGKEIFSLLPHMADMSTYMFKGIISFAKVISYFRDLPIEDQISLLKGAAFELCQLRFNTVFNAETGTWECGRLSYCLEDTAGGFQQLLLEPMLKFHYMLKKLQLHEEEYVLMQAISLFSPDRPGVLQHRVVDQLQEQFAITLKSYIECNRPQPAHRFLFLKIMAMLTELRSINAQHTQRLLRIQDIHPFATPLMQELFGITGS
Myc proto-oncogene protein (Homo sapiens), sequence (P01106 whole entry, looked up): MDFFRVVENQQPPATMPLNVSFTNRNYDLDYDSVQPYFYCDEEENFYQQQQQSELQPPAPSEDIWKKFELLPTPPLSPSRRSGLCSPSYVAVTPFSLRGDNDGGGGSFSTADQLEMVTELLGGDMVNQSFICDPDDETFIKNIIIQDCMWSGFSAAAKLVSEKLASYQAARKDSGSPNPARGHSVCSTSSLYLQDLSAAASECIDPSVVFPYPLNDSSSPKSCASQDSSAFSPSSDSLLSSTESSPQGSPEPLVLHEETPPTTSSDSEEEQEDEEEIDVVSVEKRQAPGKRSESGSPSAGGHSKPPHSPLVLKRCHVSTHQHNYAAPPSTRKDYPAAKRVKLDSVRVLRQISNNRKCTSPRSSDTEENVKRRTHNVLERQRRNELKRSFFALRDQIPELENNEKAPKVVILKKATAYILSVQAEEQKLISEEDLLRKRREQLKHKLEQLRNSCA
Retinoic acid receptor alpha (Homo sapiens), sequence (P10276 whole entry, looked up, the tested form may be a part): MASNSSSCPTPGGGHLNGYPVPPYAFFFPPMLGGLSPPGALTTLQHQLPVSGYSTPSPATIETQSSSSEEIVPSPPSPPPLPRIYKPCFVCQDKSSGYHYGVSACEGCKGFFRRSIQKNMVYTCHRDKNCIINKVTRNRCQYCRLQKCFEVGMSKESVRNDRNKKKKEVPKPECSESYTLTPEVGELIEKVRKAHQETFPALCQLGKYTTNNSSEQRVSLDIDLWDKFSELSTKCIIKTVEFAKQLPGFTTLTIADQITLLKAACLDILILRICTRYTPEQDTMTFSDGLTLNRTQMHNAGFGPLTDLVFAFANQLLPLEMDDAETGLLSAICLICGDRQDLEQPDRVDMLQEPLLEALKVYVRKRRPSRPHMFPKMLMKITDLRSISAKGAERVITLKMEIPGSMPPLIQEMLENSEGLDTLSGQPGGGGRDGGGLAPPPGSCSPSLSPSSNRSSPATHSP

As usually defined, the AC50 is the concentration giving half of the maximal activity seen. With `C=C(C)[C@@H]1CC=C(C)C(=O)C1`, the call in experiment [1], in experiment [2], in experiment [4], in [5], in [6] and in [7] was inactive. Also, in experiment [8], the outcome was inactive. Further, the AC50 in experiment [3] is 45.4 µM (active).
As for `C[C@H]1O[C@@H](O[C@H]2[C@@H](O)C[C@H](O[C@H]3[C@@H](O)C[C@H](O[C@H]4CC[C@@]5(C)[C@H](CC[C@@H]6[C@@H]5C[C@@H](O)[C@]5(C)[C@@H](C7=CC(=O)OC7)CC[C@]65O)C4)O[C@@H]3C)O[C@@H]2C)C[C@H](O)[C@@H]1O`, the molecule was classed as inactive in [1], in experiment [5], in [9], in experiment [10], in experiment [6] and in [7]. The molecule was called inactive in experiment [11]. Also, the AC50 is 0.348 µM (active) in [2], 0.613 µM (active) in [3] and 0.133 µM (active) in [4].
Take `CN(C)c1ccncc1`: the molecule was classed as inactive in [1], in experiment [2], in experiment [3], in [4], in [5] and in experiment [9]. In addition, the molecule was classed as inactive in experiment [10] and in [7].
For `C=C[Si]1(C)O[Si](C)(C=C)O[Si](C)(C=C)O[Si](C)(C=C)O1` (stereo not given), the call in [1], in experiment [4], in experiment [12] and in experiment [6] was inactive. For the same molecule, the AC50 is 19.8 µM (active) in experiment [2] and 12 µM (active) in experiment [3].
In the case of `CC1CCC(C(C)C)C(O)C1` (stereo not given), the molecule was called inactive in [1], in experiment [2], in experiment [3], in experiment [4], in [9] and in [13]. In addition, the result in experiment [10], in [6], in [7], in experiment [11] and in [8] was inactive.
For `CCOc1ccccc1O`, the result in [1], in experiment [2], in experiment [3], in experiment [4], in experiment [12] and in experiment [10] was inactive. Moreover, the call in [6] and in experiment [14] was inactive.
With `C=Cc1ccc(C)cc1`, the outcome in experiment [1], in experiment [2], in experiment [3], in [4], in [12] and in experiment [6] was inactive. Further, the call in experiment [7] and in experiment [8] was inactive.
Regarding `Nc1ccn([C@H]2CS[C@@H](CO)O2)c(=O)n1`, the molecule was called inactive in [1], in experiment [2], in [3], in experiment [4], in experiment [12] and in experiment [11]. In addition, the outcome in experiment [8] was inactive.
Regarding `C=C1CC[C@H](O)C/C1=C/C=C1\CCC[C@]2(C)[C@@H]([C@H](C)/C=C/[C@H](C)C(C)C)CC[C@@H]12`, the result in experiment [1], in [4], in experiment [12] and in [6] was inactive. For the same molecule, the AC50 is 44.5 µM (active) in [2], 27 µM (active) in experiment [3] and 3.81 µM (active) in [7].
On to `CC1=C(Br)C(=O)C(Br)=C/C1=C(/c1ccccc1S(=O)(=O)O)c1cc(Br)c(O)c(Br)c1C`, for which the molecule was classed as inactive in [1], in experiment [2], in experiment [3], in experiment [4], in experiment [9] and in experiment [13]. The result in experiment [6], in [11] and in [14] was inactive. In addition, in experiment [7], the AC50 is 29.6 µM (active).
In the case of `CCC1(C)NC(=O)NC1=O` (stereo not given), the call in experiment [1], in experiment [2], in [3], in [4], in [12] and in experiment [13] was inactive. The molecule was called inactive in experiment [11] and in [14].
In the case of `CC(C)CCCCCCc1ccc(OCCOCCO)cc1`, the molecule was classed as inactive in [1], in experiment [2], in [3], in experiment [4], in [12] and in experiment [13]. The molecule was classed as inactive in experiment [7] and in experiment [11]. Moreover, in [10], the AC50 is 10.2 µM (active).
